Bioassay records deposited in PubChem by several laboratories.
Rows were chosen to be rich in hits. Some 3.5% of all compounds tested hit in one or more screens of this group.
Rv3671c protease = inhibitors of M. tuberculosis serine protease Rv3671c. inhibition, % at 5.96 µM. 320,000 tested, 0.048% active. AID 2606. P9WHR9; in the data active = inhibition above about 38%;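 note: extracellular domain of Rv3671c used as enzyme; 0% = enzyme with DMSO and 100% = no enzyme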
FadD28 FP inh = blocks FadD28 binding to the bisubstrate probe | fluorescence polarization | 360,000 tested, 0.22% active | AID 588549 | inhibition, % at 12.5 µM; in the data active = inhibition above about 8.5%, passing the limit was not always enough
Mtb UGM inh = Mtb UDP-galactopyranose mutase inhibition; P9WIQ1; purified UGM, fluorescence polarization probe displacement; inhibition, % at 10 µM; 320,000 tested, 0.06% active; in the data active = inhibition above about 10%, passing the limit was not always enough
Mtb FBA inh = inhibits M. tuberculosis FBA enzyme. purified M. tuberculosis FBA, fluorescence read-out. inhibition, % at 1 µM. 360,000 tested, 2.3% active. AID 588726;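 note: 0% = vehicle and 100% = reference inhibitor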
Target sequence (P9WQA3 whole entry, looked up): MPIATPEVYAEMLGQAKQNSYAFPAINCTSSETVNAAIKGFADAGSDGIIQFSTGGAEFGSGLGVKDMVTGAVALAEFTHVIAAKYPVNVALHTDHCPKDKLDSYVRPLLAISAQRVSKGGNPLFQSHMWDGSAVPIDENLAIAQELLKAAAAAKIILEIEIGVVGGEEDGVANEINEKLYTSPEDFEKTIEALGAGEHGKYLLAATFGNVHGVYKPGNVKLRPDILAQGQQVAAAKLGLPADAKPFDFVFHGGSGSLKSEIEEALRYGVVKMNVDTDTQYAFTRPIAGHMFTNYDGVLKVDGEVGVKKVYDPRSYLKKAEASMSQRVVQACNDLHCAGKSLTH
GDH-TPI counter-1 = GDH-TPI coupled enzyme inhibition counter-screen. GDH-TPI coupled enzyme counterscreen, NADH absorbance. AID 588335. inhibition, % at 4.8 µM. 360,000 tested, 1.2% active; in the data active = inhibition above about 30%;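 note: 0% = DMSO wells and 100% = wells lacking the enzyme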
Mtb hypoxia rep = Mtb hypoxia fluorescent reporter inhibition; M. tuberculosis hypoxia-regulated fluorescent reporter, fluorescence; fluorescence inhibition, % (concentration not given with the values); 300,000 tested, 0.1% active; AID 1159583; in the data active = fluorescence inhibition mostly above about 23%, no sharp cut-off; inactive = mostly below about 17%
Mtb FBA confirm = confirmation of M. tuberculosis fructose-bisphosphate aldolase inhibitors. shares compounds with Mtb FBA inh. purified M. tuberculosis FBA, fluorescence read-out. inhibition, % at 1 µM. 5,600 tested, 78% active;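 note: 0% = vehicle wells and 100% = reference inhibitor wells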
GDH-TPI counter-2 = GDH-TPI inhibition counter-screen for FBA inhibitors; shares compounds with Mtb FBA inh; GDH-TPI coupled enzyme counterscreen, fluorescence; inhibition, % at 1 µM; 5,600 tested, 81% active; in the data active = inhibition above about 10%
* hit, by the source's call; / = not tested or not shown; + = active, no number. Cut-off read from the data, not from the text of the source, unless noted: active = inhibition above about 27%; inactive = the rest.

SMILES	Rv3671c protease	FadD28 FP inh	Mtb UGM inh	Mtb FBA inh	GDH-TPI counter-1	Mtb hypoxia rep	Mtb FBA confirm	GDH-TPI counter-2
CN1CCc2c(sc3nc(NCCO)n(-c4cccc(Cl)c4)c(=O)c23)C1	-2	-3	2	71*	23	1	109*	88*
C/C(=N\Nc1ccc(Cl)c(C(=O)O)c1)c1cccs1	-3	-1	-1	-2	19	/	/	/
Cc1ccc(C)c(Oc2coc3cc(O)ccc3c2=O)c1	-5	-1	1	38*	20	7	128*	104*
Cc1c(OC(C)C(=O)NCCCN2CCOCC2)ccc2c1oc(=O)c1ccccc12 (centres undefined)	-8	-5	1	74*	-6	13	2	-5
Cc1ccc(C(C(=O)NCC2CCCO2)N(C(=O)c2snc(C(N)=O)c2N)c2ccccc2)o1 (centres undefined)	-1	/	1	12	14	12	/	/
N#CCSc1n[nH]c2nc3c(c(=O)n12)C1(CCCC1)Cc1ccccc1-3	-1	0	-1	66*	-6	6	115*	83*
O=C(O)c1cccc2c1-c1ccc(Cl)cc1C2	/	0	/	-1	-9	11	/	/
COc1ccc(-c2c(C)oc3c(CN4CCCCC4C)c(O)ccc3c2=O)cc1OC (centres undefined)	6	0	1	42*	34*	7	-2	-6
COc1cc(/C=N/NC(=O)CSCc2ccc([N+](=O)[O-])cc2)cc(OC)c1OC	-7	-5	-2	-9	-3	/	/	/
O=C1C2C(c3ccc(F)cc3)N3C(=O)N(c4ccccc4)C(=O)[C@@]3(Cc3ccccc3)C2C(=O)N1C1CCCCC1 (some centres undefined)	/	/	/	/	/	-6	/	/
CS(=O)(=O)c1ccc(Cl)c(C(=O)NC2CCSc3ccccc32)c1 (centres undefined)	-2	-3	0	64*	0	8	9	-5
Cc1cc(NC(=O)c2ccc3nccnc3c2)ccc1Br	-14	/	3	-3	4	-3	/	/
CCOC(=O)C1CCN(C(=O)c2cc3cc4cc(OC)ccc4nc3o2)CC1	-6	-1	1	55*	19	-2	109*	98*
CCN1CC=C2C(C#N)=C(N)C(C#N)(C#N)C(CCc3ccccc3)C2C1 (centres undefined)	6	-1	10	36*	8	7	74*	65*
COc1ccccc1NC(=O)c1cc(-c2cc(OC)c(OC)c(OC)c2)nc2ccccc12	-27	-1	-2	-1	15	2	/	/
COc1ccc2sc(C)cc(=O)c2c1	/	-1	/	107*	15	/	88*	52*
CCO[C@H]1c2c(ccc3ccc(=O)oc23)OC(C)(C)[C@H]1O	2	-3	-2	35*	9	/	+	+
COC(=O)C1=C(c2cccc(OCc3ccccc3)c2)CC2CCC1N2C(=O)NCc1ccc(C(F)(F)F)cc1 (centres undefined)	/	/	/	/	/	4	/	/
O=C(O)c1cnc2ccccc2n1	-2	-1	-2	33*	5	-3	62*	43*
Cn1c(-c2ccc(Cl)nc2)nc2ccccc21	14	0	5	37*	-1	6	113*	83*
Cc1nc(N2CCN(C)CC2)c2sc(=S)n(C)c2n1	1	-1	-3	2	17	/	/	/
Cc1cc(SCC(=O)NN=Cc2ccco2)nc2ccccc12	/	/	/	/	/	10	/	/
c1cc(Nc2ncnc3sc4c(c23)CCC4)ccn1	-3	-1	-1	60*	5	-6	8	-4
O=C(CN1CCN(CCN2C(=O)c3cccc4cccc(c34)C2=O)CC1)c1ccc(F)cc1	-3	-2	2	3	15	-7	/	/
CC(CC(=O)NC12CC3CC(CC(C3)C1)C2)=NNC(=O)c1ccc(F)cc1	/	/	/	/	/	12	/	/
c1cncc(-c2nnc(-c3cccs3)o2)c1	-1	0	0	51*	20	11	70*	47*
CCOC(=O)Nc1cc2c(C)cc(=O)oc2cc1C	-5	0	2	28*	8	-3	54*	42*
COc1ccc(-c2cc(C(F)F)n3ncc(C(=O)N4CCN(C(=O)c5ccco5)CC4)c3n2)cc1	-2	-3	2	25	22	-9	/	/
CSc1nnc(-c2ccc(S(=O)(=O)N3CCOCC3)cc2)n1C	-2	0	2	23	-4	-3	/	/
CNC1(c2ccccc2Cl)CCCCC1=O (centres undefined)	/	0	/	27*	-5	/	58*	36*
